# From PubChem BioAssay (NCI)
# About 83,000 compounds went through this panel and 20% of them were active in at least one assay; those are over-represented in the sample as a whole.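 Method: cells in 96-well plates; compound added at one concentration; 48 h incubation; percent growth measured; values under 10 scored active.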 Values without a mark were called inactive. Active and inactive are the calls of the source.
# Test system: BT-549 breast
# Assay: NCI-60 one-dose screen, 48 h (100 = growth as untreated, 0 = no growth, -100 = all killed)
# Settings: 10 µM unless noted
# Method: Growth inhibition of the BT-549 human tumor cell line is measured as a screen for anti-cancer activity. Cells are grown in 96 well plates and exposed to the test compound for 48 hours. Compounds are tested at a single concentration, which is 10^-5 M for most compounds. The reported endpoint is percent growth (GI% or GIPRCNT), where numbers from 0 - 100% represent growth inhibition, and numbers from -100% - 0 represent cell death. For example, a value of 40 represents 60% growth inhibition. A value of 0 means no net growth occurred over the course of the experiment. A value of -40 indicates 40% of cells at the beginning of the experiment died by the end of the experiment. A value of -100 means all cells are dead at the end of the experiment.
# NCI-60 Human Tumor Cell Lines Screen was performed using the standard one-dose NCI protocol, which is described in more detail at https://dtp.cancer.gov/discovery_development/nci-60/default.htm.
# Compounds with GIPRCNT values below 10 were considered active. Activity score was based on GIPRCNT using the following formula: […]
# Score is 0 for GIPRCNT values of 100 or above, 50 for GIPRCNT values of 0, and 100 for GIPRCNT values of -100.
row,Compound,growth
1,C[C@H]1OCC2(CCN(c3cnc(C(=O)Nc4cc(F)cc5cccnc45)cn3)CC2)[C@H]1N,91.5%
2,N#Cc1c(-c2cccs2)c(C#N)c(=O)n(Cc2nc3ccccc3[nH]2)c1N,102%
3,COc1ccc(/C=N/NC(=O)c2c(N)nn(C)c2Nc2ccccc2)cc1,14%
4,O=c1oc2ccc(-c3ccc(F)cc3F)cc2c(=O)n1-c1ccc(Br)cc1F,30.9%
5,Cc1ccc(S(=O)(=O)c2nc(-c3ccc(F)cc3)oc2S(C)(=O)=O)cc1,43%
6,CCCCCCN1C=C/C(=C\C(=O)n2ccc3ccccc32)c2ccccc21,65%
7,O=C(/C=C/c1ccccc1Cl)Nc1ncc(Cc2cc(Cl)ccc2Cl)s1,32.5%
8,Cc1[nH]c(C(=O)Nc2ccccc2OCc2cccc(C(=O)NC3CCNC3)c2)c(Cl)c1Cl (stereo not given),83.8%
9,NC(=O)n1c(=O)n(-c2cccc(C(F)(F)F)c2)c(=O)c2cc(-c3ccc(F)cc3F)ccc21,-12.5% (active)
10,O=C(CCCCCC/C=C\c1csc(Br)n1)NO,103%
11,Clc1cccc(/C=N/Nc2nc(N/N=C/c3cccc(Cl)c3)nc(N3CCOCC3)n2)c1,92.7%
12,CCOC(=O)C1=C(C)NC(C)=C(C(=O)OC(C)C)C1c1cccc(C#N)c1 (stereo not given),126%
13,NCCNC(=O)c1cccc(COc2ccccc2NC(=O)c2cc(Cl)c(Cl)[nH]2)c1,105%
14,C#CCn1cc(/C=N/Nc2nc(-c3ccc(Br)cc3)cs2)c2ccccc21,111%
15,CN(C)CC(=O)Nc1nc(-c2cccc(NS(=O)(=O)c3cccc4c(N(C)C)cccc34)c2)cs1,87.8%
16,Cc1cc2nc3c4cc(C#N)ccc4n(CCN(C)C)c3nc2cc1C,-28.3% (active)
17,CC[C@H](CC[C@@H](C)[C@H]1CC[C@H]2[C@@H]3CC(=O)C4=CC(=O)/C(=C/c5ccc([N+](=O)[O-])cc5)C[C@]4(C)[C@H]3CC[C@]12C)C(C)C,109%
18,CCc1cc(OC(=O)N2CCN(CCC(C)(COC(C)(C)C)COC(C)(C)C)CC2)ccc1Nc1cc(-c2ccc(-n3cccn3)cc2)[nH]n1,108%
19,CN1CCN(Cc2ccc(NC(=O)c3cncc(C#Cc4cnc5ccc(NCCO)nn45)c3)cc2C(F)(F)F)CC1,-32.2% (active)
20,CC[C@]12C=CCN3CC[C@]4(C(=C(C(=O)OC)C1)Nc1cc5c(cc14)[C@@H]1[C@H](O5)[C@@H](O)[C@@]4(CC)CC(C(=O)OC)=C5Nc6cc(O)ccc6[C@@]56CCN1C46)C32 (stereo not given in full),18.8%

row,Compound,growth
1,Cc1ccc(NC(=O)/C=C/c2ccc(OCCCOc3ccc4c(C)cc(=O)oc4c3)cc2)cc1,98.7%
2,O=C(Nc1ccc(Cl)c(C(F)(F)F)c1)Nc1ccc2c(ccn2C(=O)c2cccc(F)c2)c1,53.3%
3,COc1ccc(-c2cc(-c3ccc(N4CCOCC4)cc3)n3c(n2)nc2ccccc23)cc1OC,82.3%
4,C[C@H](Nc1ncnc2ccc(-c3cnc(Cl)c(NS(C)(=O)=O)c3)cc12)c1ccccc1,-61.5% (active)
5,Cc1c(C(=O)/C=C/c2ccc(Cl)cc2)nnn1-c1ccc2oc(=O)ccc2c1,109%
6,O=C1/C(=C/c2cc(F)cc(F)c2)Cc2cc3c(cc21)OCO3,35.4%
7,COc1cc(C(C)=C(c2ccc(OCCN(C)C)cc2)c2ccc(OCCN(C)C)cc2)ccc1F,107%
8,COc1ccc([C@H]2C(=O)N(c3cc(OC)c(OC)c(OC)c3)[C@@H]2c2ccc(OC)c(O)c2)cc1,-28.2% (active)
9,NC(=S)n1c(=O)n(-c2cccc(C(F)(F)F)c2)c(=O)c2cc(-c3ccc(F)cc3F)ccc21,-7.8% (active)
10,NC1C2CCC1CN(c1cnc(C(=O)Nc3cc(F)cc4cccnc34)cn1)C2 (stereo not given),94.7%
11,Cn1cc(-c2cc3ncnc(Nc4ccc(NC(=O)Nc5cc(C(C)(C)C)on5)cc4)c3s2)cn1,16.4%
12,N#CC1=C2NCCCNc3oc(nc3C#N)Cc3ccccc3CC(=N1)O2,135%
13,Cc1ccc(/C(N)=N/C(N)=N/c2nc3ccccc3s2)cc1,102%
14,CC[C@]12CC(C(=O)OC)=C3Nc4ccccc4[C@@]34CCN(C14)[C@@H]1c3cc4c(cc3O[C@@H]1[C@H]2O)NC1=C(C(=O)OC)C[C@@]2(CC)C3N(CC[C@@]143)C[C@H]1O[C@H]12 (stereo not given in full),33.9%
15,O=C1[C@H]2Cc3c([nH]c4ccccc34)[C@H](c3ccc(Cl)cc3)N2C(=O)CN1C1CCN(CC2CCCCC2)CC1,70.8%
16,CN1CCN(Cc2ccc(NC(=O)c3cncc(C#Cc4cnc5ccc(OCC(F)F)nn45)c3)cc2C(F)(F)F)CC1,-16.6% (active)
17,COc1ccc(-c2cc(-c3ccc(N(C)C)cc3)n3c(n2)nc2ccccc23)cc1,40.1%
18,Cc1csc(/N=C(N)/N=C(\N)c2cccs2)n1,134%
19,O=C(Nc1cccc(C(F)(F)F)c1)N1CCN(c2cc(-c3cn(-c4ccccc4)nc3-c3cccc(O)c3)ccn2)CC1,55.4%
20,C#C[C@]1(O)CC[C@H]2[C@@H]3CC=C4c5sc(Nc6cccc(F)c6)nc5CC[C@]4(C)[C@H]3CC[C@@]21C,19.4%
